Experimental data published in PubChem BioAssay AID1359 (The Scripps Research Institute Molecular Screening Center, 2008).
Among all 220,000 compounds or so, about 970 (0.44%) were called active. No stated cut-off is given here; in the data, active means activation above about 27%; inactive means the rest. This excerpt belongs to a sample that is enriched for actives.

Target: Neuropeptide Y receptor type 2 (Homo sapiens) (UniProt P49146)
Experiment: NPY-Y2 potentiators or agonists, primary screen, cell-based (AID 1359);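 further: cells stimulated with NPY near EC25 plus isoproterenol at EC100; 0% = vehicle plus submaximal agonist and 100% = vehicle plus saturating agonist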
Conditions: cells expressing NPY-Y2, potentiator/agonist read-out; at 3.6 µM; stronger effect = higher value

Neuropeptide Y receptor type 2 (Homo sapiens), sequence (P49146 whole entry, looked up): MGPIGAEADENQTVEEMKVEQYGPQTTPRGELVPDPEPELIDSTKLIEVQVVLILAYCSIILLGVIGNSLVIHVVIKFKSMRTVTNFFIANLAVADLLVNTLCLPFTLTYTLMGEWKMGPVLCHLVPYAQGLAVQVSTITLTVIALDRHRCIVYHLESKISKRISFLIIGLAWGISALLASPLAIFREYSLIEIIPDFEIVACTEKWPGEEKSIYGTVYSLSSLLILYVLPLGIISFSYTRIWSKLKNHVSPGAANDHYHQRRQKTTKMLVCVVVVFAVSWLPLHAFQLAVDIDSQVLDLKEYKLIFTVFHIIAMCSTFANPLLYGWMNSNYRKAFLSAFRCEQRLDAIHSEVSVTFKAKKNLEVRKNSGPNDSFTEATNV

activation, active:
CC(Nc1ccccc1)c1cccnc1 (stereo not drawn) 40.2%
COC(=O)c1ccc(NC(=O)c2ccccc2NS(=O)(=O)c2ccccc2)cc1 34.4%
O=C1NC(c2ccc(-c3ccccc3[N+](=O)[O-])o2)C(C(=O)c2ccc(Cl)cc2)C(O)(C(F)(F)F)N1 (stereo not drawn) 37.4%
COc1cc(NC(=O)c2ccccc2NS(=O)(=O)c2ccc(Cl)s2)cc(OC)c1 44%
Cc1cccc(NC(=O)C(C)N2C(=O)C3C4CC(C(Br)C4Br)C3C2=O)c1 (stereo not drawn) 33.6%
CC(=O)c1ccc2c(c1)OCCOCCOc1ccc(C(C)=O)cc1OCCOCCO2 43.3%
O=C(Nc1sc2c(c1-c1nc3ccccc3[nH]1)CCCC2)C1CC1 30.3%
Cc1ccccc1-n1nnc2c(=O)oc3ccccc3c21 32.7%

activation, inactive:
COc1cccc(CNn2cn[nH]c2=S)c1OCc1ccccc1 2.42%
C/C(=C\c1ccco1)CN1CCC(N2CCC(C(=O)N3CCOCC3)CC2)CC1 -15.1%
CCO[C@H]1OC(C(=O)N2CCN(Cc3ccccc3)CC2)=C[C@@H](c2cn(C(C)=O)c3ccccc23)[C@@H]1CCCO -8.85%
Cc1c(Cl)cccc1NC(=O)CSc1ccc(-c2cccnc2)nn1 2.4%
COCC1CCCN(Cc2nc(-c3ccc4c(c3)OCO4)no2)C1 (stereo not drawn) -10.6%
Cc1oc2cc([N+](=O)[O-])c(O)c([N+](=O)[O-])c2c1C(=O)c1ccc(Br)cc1 8.73%
COc1cc(NC(=S)NCc2ccc(S(N)(=O)=O)cc2)cc(OC)c1 4.03%
COc1ccc(NC(=O)c2cn(-c3ccccc3)nc2SC)cc1 -16%
O=C1c2ccccc2C(=O)c2c1cccc2N1CCN(CCO)CC1 7.55%
NC(=O)CCC(NS(=O)(=O)c1ccc(Cl)cc1)C(=O)NCc1ccccc1Cl (stereo not drawn) 10%
COc1ccc(C(=O)NC2(C(F)(F)F)NC(=O)N(CCCc3ccccc3)C2=O)c(OC)c1OC (stereo not drawn) -6.73%
N#C/C(=C\N1CCOCC1)S(=O)(=O)c1ccc(Cl)cc1 8.91%
O=C(Nc1ccc(Cl)cn1)c1ccc2c(c1)OCCO2 -8.32%
Cc1ccc(NC(=O)O/N=C/c2cccc([N+](=O)[O-])c2)cc1 -2.02%
O=c1cc(N2CCN(Cc3ccccc3)CC2)c(-c2ccccc2)n[nH]1 12.9%
C/C(=N\NS(=O)(=O)c1ccc(Br)cc1)c1cccs1 2.42%
Cc1ccc(C)c2c1cc(C)c1nnc(SCC(=O)Nc3cccc(C(=O)O)c3)n12 -10%
O=C(COC(=O)c1ccc[nH]c1=O)Nc1ccc2c(c1)OC(F)(F)O2 -11.7%
CCOC(=O)c1c(NC(=O)C2CCN(S(=O)(=O)c3ccc(Cl)cc3)CC2)sc2c1CCCC2 -5.8%
Cc1ccc(S(=O)(=O)N(Cc2ccc(Cl)cc2)c2ccccc2C(=O)NCc2cccnc2)cc1 -13.3%
Cc1ccc(S(=O)(=O)/N=C(\N)c2ccc(F)cc2)cc1 9.83%
C=CCSc1nnc(NC(=O)c2ccc(NC(C)=O)cc2)s1 -3.89%
CCCN(CC(=O)Nc1ccccc1C)C(=O)c1cc(=O)[nH]c2ccccc12 -12.5%
c1cnc(NC2C3CC4CC(C3)CC2C4)nc1 (stereo not drawn) 2.83%
O=C(Nc1ccccc1)Nc1ccc(C(F)(F)F)cn1 4.92%
CC(=O)c1c(-c2ccccc2)c2ccccc2[nH]c1=O 6.99%
CCOC(=O)c1[nH]ncc1CN1CCCC(C(=O)c2ccc(OC)cc2C)C1 (stereo not drawn) 3.33%
O=C(COC(=O)c1n[nH]c2ccccc12)NCc1ccccc1 -3.06%
CC(C)(C)n1ncc2c(=O)n(Cc3ccc(Cl)cc3)cnc21 -23.4%
CCOc1ccc(NC(=O)c2ccccc2NS(C)(=O)=O)cc1 2.32%
O=C(NC1C2CC3CC(C2)CC1C3)c1ccc(N2CCNCC2)c([N+](=O)[O-])c1 (stereo not drawn) 29.4%
C[n+]1ccc(/C=C/c2c[nH]c3ccccc23)cc1 3.07%
O=C(O)/C=C\C(=O)Nc1ccc(OCc2ccccc2)cc1 -1.76%
Cc1nc([N+](=O)[O-])cn1CC(=O)Nc1ccc2c(c1)OCO2 -19.2%
O=C(Nc1nncs1)c1ccccc1NS(=O)(=O)c1cccs1 -3.36%
O=[N+]([O-])c1cccc(C2=NCCS2)c1 5.16%
CCC(=O)N1CCC(C(N)=O)(N2CCCCC2)CC1 -10.4%
Cc1nn(-c2ccccc2)c(C)c1/C=C/C(=O)OC(C)C(N)=O (stereo not drawn) -0.33%
CCCCC(=O)Nc1cc(C)c2c(=O)oc3ccccc3c2n1 1.67%
COc1ccccc1N1CCN(C(=O)CSc2ncnc3c2cnn3-c2ccc(C)c(C)c2)CC1 -4.38%
CN(C)S(=O)(=O)c1ccc(NC(=O)COC(=O)Cn2[nH]c(=O)c3ccccc3c2=O)cc1 -2.17%
COc1ccc(C(=O)C2CCCN(Cc3ccc4nonc4c3)C2)c(C)c1 (stereo not drawn) -20.8%
CS(=O)(=O)NCc1ccc(C(=O)NCc2ccccc2)cc1 10.7%
O=C(NC(Cc1c[nH]c2ccccc12)C(=O)N/N=C/c1ccc(Br)cc1)c1cccs1 (stereo not drawn) 17.2%
CC(=O)C1C(c2cccc(Oc3ccccc3)c2)NC(=O)NC1(O)C(F)(F)F (stereo not drawn) 6.91%
